# GPR151 activ = activators of human GPR151 | Q8TDV0 | PathHunter beta-arrestin GPR151 cells, luminescence | activation, % at 11.2 µM | 1% of 650,000 active | AID 1508602; in the data active = activation above about 4.9%
# FBW7 act = activators of human E3 ligase FBW7 | AlphaScreen FBW7–phospho-cyclin E peptide binding, activator screen | 0.13% of 650,000 active | normalized activity (activation), % at 26.1 µM; in the data active = normalized activity above about 1.9%;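 also: purified mutant Fbw7 with reduced substrate affinity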
# MITF primary = inhibitors of human MITF; AlphaScreen MITF homodimerization, bead proximity signal; inhibition, % at 2.6 µM; 0.91% of 650,000 active; AID 1259374; in the data active = inhibition above about 50%
# Target sequence (O75030 whole entry, looked up): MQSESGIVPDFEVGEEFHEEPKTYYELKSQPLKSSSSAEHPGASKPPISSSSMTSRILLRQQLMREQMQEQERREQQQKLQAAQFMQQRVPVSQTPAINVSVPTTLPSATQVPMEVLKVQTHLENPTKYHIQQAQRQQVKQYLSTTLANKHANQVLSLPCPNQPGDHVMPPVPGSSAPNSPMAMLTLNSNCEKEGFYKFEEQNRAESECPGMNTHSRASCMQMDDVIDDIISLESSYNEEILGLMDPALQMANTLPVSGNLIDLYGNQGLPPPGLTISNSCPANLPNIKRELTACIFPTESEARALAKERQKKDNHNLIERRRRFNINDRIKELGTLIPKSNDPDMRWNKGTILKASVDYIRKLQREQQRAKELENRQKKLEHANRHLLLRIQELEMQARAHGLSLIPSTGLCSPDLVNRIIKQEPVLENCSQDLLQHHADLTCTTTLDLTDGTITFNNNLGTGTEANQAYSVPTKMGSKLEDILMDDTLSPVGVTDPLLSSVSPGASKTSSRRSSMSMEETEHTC
# TEAD-YAP inh = TEAD-YAP interaction inhibition | 1.4% of 640,000 active | AID 1259422 | HEK-TIYL cells, TEAD-Gal4/YAP UAS-luciferase luminescence | inhibition, % at 9.12 µM; in the data active = inhibition above about 32%
# GPR151 confirm = human GPR151 activation, confirmation screen. activation, % at 11.2 µM. GPR151 PathHunter beta-arrestin cells, luminescence, 90 min; % of EA-reagent control over plate median. shares compounds with GPR151 activ. 6,700 tested, under 10 active;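 active = mean percent activation across replicates above the confirmation screen cutoff of 4.91%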
# GPR119 ag = GPR119 activation, counter-screen for GPR151 activators; shares compounds with GPR151 activ; GPR119 PathHunter beta-arrestin cells, luminescence, 90 min; 0 = compound-well median, 100 = enzyme-acceptor control; activation, % at 11.2 µM; 0.3% of 6,700 active; AID 1508611;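 active = mean percent activation in the counterscreen above 29.09%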;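 also: counterscreen on off-target GPR119 to flag nonselective hits from the GPR151 activator screen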
# Hits are given with their value; n = inactive; x = no result shown; ! = repeats disagree. The list is not random: actives were taken first. Their share in the collection is about 3.5%.
SMILES,GPR151 activ,FBW7 act,MITF primary,TEAD-YAP inh,GPR151 confirm,GPR119 ag
NS(=O)(=O)c1ccc(NC(=O)CSc2ccc([N+](=O)[O-])cn2)cc1,7.9,n,n,n,n,n
CN1CCN(c2cc(-c3cn[nH]c3)ccc2NC(=O)Cc2cccc(Cl)c2)CC1,5.2,n,n,n,6.6,54
COc1ccc(NC(=O)c2cc(-c3ccccc3O)no2)cc1OC,5.5,n,n,n,n,n
Cc1nc2c(C(=O)NC3CCCC(C)C3C)cnn2c(C)c1Cc1cccc(Cl)c1 (stereo not drawn),6.5,n,n,n,n,n
CCC(C)NC(=O)C1CCN(c2nc3ccc(OC)cc3s2)CC1 (stereo not drawn),n,n,n,n,x,x
O=C(COC(=O)c1ccc2ccccc2n1)c1ccc(Cl)c(Cl)c1,5.6,n,n,n,n,n
O=C1CCCN1CCn1cnc2c(NCc3ccccc3)nc(-c3csc4ccccc34)nc21,n,n,n,n,x,x
CCCN(CCC)S(=O)(=O)c1ccc(NC(=O)CCc2ccccc2)cc1,7.6,n,n,n,n,n
O=C(CSc1ccc([N+](=O)[O-])cn1)Nc1cccc(C(F)(F)F)c1,5.6,n,n,n,n,n
COc1ccc(CN(C)CCN(C)C)c(OC)c1C,6.6,n,n,n,n,n
Cn1c(SCc2ccccc2)nnc1C1CCCN1C(=O)c1ccc2c(c1)OCO2 (stereo not drawn),5.9,n,n,n,n,n
CCCCNC(=O)c1cnn2c(C)c(Cc3ccc(F)cc3)c(C)nc12,8.3,n,n,n,n,n
Cc1ccc(NC(=O)c2cccs2)cc1NC(=O)c1cnccn1,5.9,n,n,n,n,n
O=C(CCCn1nc(-c2ccccc2)c2ccccc21)NCc1ccccn1,7.6,n,n,n,n,n
O=C1NC2(CCN(Cc3ccc4nccnc4c3)CC2)Oc2ccccc21,5.0,n,n,n,n,n
O=C(/C=C/c1c(F)cccc1Cl)NCCN1CCOCC1,6.2,n,n,n,n,n
COc1ccc2c(CNCCCc3ccccc3)c(C(=O)O)[nH]c2c1,n,n,n,n,x,x
CN1CCN(C(c2cccnc2)c2ccc3cccnc3c2O)CC1 (stereo not drawn),n,n,n,n,x,x
C=CCOc1ccc(/C(O)=C2/C(=O)C(=O)N(CCCN(C)C)C2c2ccc(F)cc2)c(C)c1 (stereo not drawn),n,n,n,n,x,x
CCOc1ccc(-c2nc(CSCC(=O)NCCCN3CCCC3)c(C)o2)cc1,n,n,n,n,x,x
C=CCOC(=O)C1=C(C)NC(C)=C(C(=O)OCC=C)C1c1cccc(Oc2ccccc2)c1,7.1,n,n,n,n,n
COc1ccccc1OCC(=O)NCC(c1ccsc1)N1CCCC1 (stereo not drawn),n,n,n,n,x,x
O=[N+]([O-])c1cc(C(F)(F)F)ccc1NCc1ccccn1,n,n,n,n,x,x
O=C(N/N=C/c1ccccc1O)c1ccccc1[N+](=O)[O-],n,n,n,n,x,x
COc1ccccc1N1CCN(C(=O)COc2ccccc2Cl)CC1,n,n,n,n,x,x
SMILES,GPR151 activ,FBW7 act,MITF primary,TEAD-YAP inh,GPR151 confirm,GPR119 ag
COc1ccccc1NC(=O)c1ccc(NC(=O)COC(=O)c2ccc(O)cc2)cc1,5.4,n,n,n,n,n
CN(C)c1ccc(/C=C2\C(=O)ON=C2c2ccccc2)cc1[N+](=O)[O-],5.8,n,72,n,n,n
Cc1nc(CN(C)Cc2ccc(C(=O)NCc3ccccc3Cl)c(=O)[nH]2)cs1,5.2,n,n,n,n,n
COc1ccc(CN(Cc2cc3cccc(C)c3[nH]c2=O)C(C)=O)cc1,n,n,n,n,x,x
O=C1NC(=O)C(=Cc2ccc(OC(=O)c3ccccc3Cl)cc2)C(=O)N1,5.5,n,n,n,n,n
CC1(C)CC(=O)C2=C(C1)OC1=C(C(=O)CC(C)(C)C1)C2c1cc(Br)ccc1O,n,n,n,n,x,x
Cc1ccc(N(C(C)C(=O)NC2CCCCC2)S(C)(=O)=O)cc1C (stereo not drawn),6.6,n,n,n,n,n
CSc1cccc(NC(=S)N(Cc2ccccc2)Cc2cccs2)c1,6.5,n,n,n,n,n
COc1ccc(-c2cc(=O)c3cc(O)ccc3o2)cc1OC,n,n,n,n,x,x
Cc1ccc(NC(=O)N2CCCCC2C)cc1 (stereo not drawn),n,n,n,n,x,x
Cn1c2ccccc2c(=O)c2c(=O)n(CCc3ccccc3)c(-c3ccco3)nc21,9.4,n,n,n,n,n
CC1=C(C#N)C(=O)N(C)C(=O)/C1=C\c1ccc(-c2cccc(C(=O)OC(C)C)c2)o1,n,n,n,n,x,x
CCCN(C(=O)c1cccc(N)c1)c1c(C)n(C)n(-c2ccccc2)c1=O,5.5,n,n,n,n,n
CCCN(CCC)C(=O)CSc1nc2ccsc2c(=O)n1CCCCCC(=O)NCCc1ccc(OC)c(OC)c1,n,n,n,n,x,x
CCOc1cc(CN2CCN(Cc3cccc(Cl)c3)CC2)ccc1OC,n,n,n,n,x,x
C=C1C(C(=O)N2CCOCC2)C1C(=O)N1CCOCC1 (stereo not drawn),5.4,n,n,n,n,n
COc1cc(C(=O)Nc2cccc(C)n2)ccc1OCc1c(Cl)cccc1Cl,n,n,n,n,x,x
O=C1CCCC2=C1C(c1ccc(O)c(Cl)c1)C1=C(CCCC1=O)O2,7.4,n,n,34,n,n
CCOC(=O)c1ccc(NC(=O)CC2COc3ccccc3O2)cc1 (stereo not drawn),5.8,n,n,n,n,n
O=C(CN1CCC(O)(c2cccnc2)CC1)NCc1ccccc1F,n,n,n,n,x,x
COc1ccc(/C=C2/SC(=S)N(CCC(=O)N3CCCCC3)C2=O)cc1,n,n,n,n,x,x
COc1cc(Nc2nccn3c(-c4ccc(Cl)cc4)cnc23)cc(OC)c1OC,n,n,n,n,x,x
COc1ccc(Br)cc1C(=O)Nc1cc(Cl)ccc1C(=O)O,8.4,n,n,n,n,n
Cc1c(C(=O)N2CCCCCC2)sc2ncn(Cc3ccccc3Cl)c(=O)c12,8.5,n,n,n,n,n
COc1ccccc1C(=O)Nc1ccnn1C1CCN(C2CCCCC2)CC1,5.1,n,n,n,n,n

# Screening results as filed in PubChem.
